Records with an inconclusive call do not appear. Unmarked numbers belong to inactive results. The call rests on the fitted dose curve; in most records, active means well fitted curve in the direction sought with a large enough effect; inconclusive means small, poorly fitted or top-dose-only effect, or another doubt; inactive means no such curve, though single readings can be large or run the other way.

Chain of Protein phosphatase EYA2 (Homo sapiens) (O00167 whole entry, looked up): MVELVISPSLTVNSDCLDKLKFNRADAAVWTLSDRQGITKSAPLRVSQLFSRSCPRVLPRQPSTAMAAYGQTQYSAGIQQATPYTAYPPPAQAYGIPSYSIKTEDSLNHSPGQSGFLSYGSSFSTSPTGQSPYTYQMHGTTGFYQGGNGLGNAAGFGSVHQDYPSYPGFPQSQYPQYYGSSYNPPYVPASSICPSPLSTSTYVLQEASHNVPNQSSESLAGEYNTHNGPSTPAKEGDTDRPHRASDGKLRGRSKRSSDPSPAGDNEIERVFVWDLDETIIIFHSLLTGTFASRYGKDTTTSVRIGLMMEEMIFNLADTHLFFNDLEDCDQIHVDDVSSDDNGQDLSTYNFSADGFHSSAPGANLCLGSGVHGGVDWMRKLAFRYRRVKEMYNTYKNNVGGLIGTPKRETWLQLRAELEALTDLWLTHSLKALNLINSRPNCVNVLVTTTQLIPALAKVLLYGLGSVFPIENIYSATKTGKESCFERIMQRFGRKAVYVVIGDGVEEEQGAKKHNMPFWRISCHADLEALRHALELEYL

This assay concerns the target Protein phosphatase EYA2 (Homo sapiens) (UniProt O00167). As to the kind of experiment: Inhibitors of Eya2ED: Hit Confirmation in Primary Screen. To be noted: Recombinant Eya2ED, OMFP fluorescence phosphatase assay; series mostly up to 76.9 µM; activity change, negative = inhibition: at the top concentration. In short, it runs like this: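 Eya2 (dispensed at 0.2 uM) was preincubated 10 min at ambient with compound in 50 mM HEPES pH 7.5, 50 mM NaCl, 5 uM MgCl2, 0.05% BSA, 1 mM DTT. OMFP (dispensed at 50 uM) was then added, and fluorescence (ex 485/em 525 nm) was read after 10 min. Retested as 12-point titrations; EGTA control.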
Consider `CC(=O)c1c(C)[nH]c(C(=O)COC(=O)COc2ccccc2)c1C`, for which the “activity change, negative = inhibition” value is 16%. In the case of `COc1ccc(CC(=O)Nc2cccnc2)cc1`, the “activity change, negative = inhibition” value was -22.4%. Turning to `O=C(CC1(CC(=O)N2CCOCC2)CCCC1)Nc1ccccc1`, the “activity change, negative = inhibition” value is 12.2%. In the case of `Cc1ccc(C(=O)NCc2ccc(Cl)cc2)o1`, the “activity change, negative = inhibition” value was 8.71%. For `CCOC(=O)CN(C(=O)CN1CCC(n2nnc3cc(C)ccc32)CC1)c1ccccc1`, the “activity change, negative = inhibition” value was -0.334%.

For `O=C1/C(=C/c2cccs2)N=C(c2cccs2)N1Nc1ccccc1`, the “activity change, negative = inhibition” value was -17.4%. In the case of `O=C(NN=Cc1ccccc1Cl)c1ccc(-n2cnnn2)cc1`, the “activity change, negative = inhibition” value was 0.806%. Consider `Cc1cc(C)c(S(=O)(=O)N2CCCCC2CCNC(=O)C(=O)NCCN2CCOCC2)c(C)c1` (stereo unspecified), for which the “activity change, negative = inhibition” value is -17%. As for `Cn1cccc1CC(=O)NNC(=S)NC(=O)c1ccc(F)cc1`, the “activity change, negative = inhibition” value is -29.9%. As to `CCOc1ccc(NC(=O)COC(=O)CN2CCCCCC2=O)cc1`, the “activity change, negative = inhibition” value is 15.3%. For the compound `CN(CCCC(=O)N1CCN(c2ncccn2)CC1)S(=O)(=O)c1ccc(F)cc1`, the “activity change, negative = inhibition” value was -1.76%. Consider `Cc1ccc(NC(=O)CC2C(=O)NC3CCCCC3N2C(=O)c2ccc(F)cc2)cc1C` (stereo unspecified), for which the “activity change, negative = inhibition” value is -1.78%. Consider `CCCOc1ccc(S(=O)(=O)N2CCN(C)CC2)c2ccccc12`, for which the “activity change, negative = inhibition” value was -5.34%. As for `CCCOc1ccc(C(=O)OCC(=O)c2c(N)n(C)c(=O)n(C)c2=O)cc1OC`, the “activity change, negative = inhibition” value is -21.1%.

Consider `Cc1ccc(Nc2nc(N)nc(CSc3ncccn3)n2)cc1`, for which the “activity change, negative = inhibition” value was -25.5%. With `O=C(O)/C=C/C(=O)Nc1ccc2nccnc2c1`, the “activity change, negative = inhibition” value is -13.7%.

Consider `COc1ccc(-c2noc(CCC(=O)NC3CCCCC3)n2)cc1OC`, for which the “activity change, negative = inhibition” value is -5.13%.

Regarding `CCOc1cc(C)c(Cl)cc1S(=O)(=O)NCc1ccco1`, the “activity change, negative = inhibition” value is 7.89%. For the compound `COC(=O)C1=C(C)Nc2ncnn2C1c1ccco1` (stereo unspecified), the “activity change, negative = inhibition” value is -29.7%. Turning to `COc1ccc(CCc2nc(C)ccc2O)cc1`, the “activity change, negative = inhibition” value was -2.2%. In the case of `COC(=O)C(NNc1ccccc1)(NC(=O)c1cccc(F)c1)C(F)(F)F` (stereo unspecified), the “activity change, negative = inhibition” value was 1.48%. For `N#Cc1ccccc1NC(=O)CSC1=Nc2ccccc2C2CC=NN12` (stereo unspecified), the “activity change, negative = inhibition” value is -26.1%. As for `COC(=O)c1ccc(Cn2cc([N+](=O)[O-])cn2)cc1`, the figure is 6.62%. Regarding `Cc1ccc(S(=O)(=O)NNC(=S)NCCc2ccccc2)cc1`, the “activity change, negative = inhibition” value is -8.51%. As to `Cc1c(NS(=O)(=O)c2ccc(N)cc2)c(=O)n(-c2ccccc2)n1C`, the “activity change, negative = inhibition” value was -15.5%. As for `Cc1ccc(N(CC(=O)N2CCOCC2)S(C)(=O)=O)cc1Cl`, the figure is -1.2%; as for `CCOc1ccc(S(=O)(=O)NC(C)C(=O)NCc2ccncc2)cc1` (stereo unspecified), -21.8%; as for `COc1ccc(CCNC(=O)CCSc2nc(-c3ccco3)cc(C(F)(F)F)n2)cc1OC`, -7.04%. Regarding `CSCC[C@H](NC(=O)[C@@H]1Cc2ccccc2CN1)C(=O)Nc1ccc2c(c1)OCCO2`, the “activity change, negative = inhibition” value was 0.798%.

With `Cn1c(N)c(C(=O)CSc2nnc(C3CC3)n2-c2ccccc2)c(=O)[nH]c1=O`, the “activity change, negative = inhibition” value is -7.48%. As for `CCCC(=O)Nc1cccc(NC(=O)c2ccc3c(c2)OCCO3)c1`, the “activity change, negative = inhibition” value is -35%.
